Screening results (PubChem)
Hits are enriched below; roughly 5.7% of the tested compounds scored in any of these assays.
hcDAF12 agonist – activators of H. contortus DAF-12 nuclear receptor; AID 652067; activation, % at 6.8 µM; 370,000 tested, 1.4% active; HEK293 hcDAF-12 lit1-tk-luc reporter, luminescence; 0% DMSO, 100% Δ7-dafachronic acid;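 active = activation above the mean of all tested compounds plus 3 SD, cut at about 5.5% in these data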
ssDAF12 agonist – activators of S. stercoralis DAF-12 nuclear receptor. HEK293 ssDAF-12/GRIP1 lit1-tk-luc reporter, luminescence; % of 3 µM dafachronic acid response. activation, % at 6.8 µM. 370,000 tested, 1% active. AID 652126;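 active = activation above the mean over all tested compounds plus 3 SD, cut at about 0.9% in these data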
AHR activator – activates the human aryl hydrocarbon receptor; P35869; AHR-responsive luciferase reporter cells, luminescence; activation, % at 5 µM; 320,000 tested, 2.5% active; AID 2796; in the data active = activation above about 47%
Target sequence (P35869 whole entry, looked up): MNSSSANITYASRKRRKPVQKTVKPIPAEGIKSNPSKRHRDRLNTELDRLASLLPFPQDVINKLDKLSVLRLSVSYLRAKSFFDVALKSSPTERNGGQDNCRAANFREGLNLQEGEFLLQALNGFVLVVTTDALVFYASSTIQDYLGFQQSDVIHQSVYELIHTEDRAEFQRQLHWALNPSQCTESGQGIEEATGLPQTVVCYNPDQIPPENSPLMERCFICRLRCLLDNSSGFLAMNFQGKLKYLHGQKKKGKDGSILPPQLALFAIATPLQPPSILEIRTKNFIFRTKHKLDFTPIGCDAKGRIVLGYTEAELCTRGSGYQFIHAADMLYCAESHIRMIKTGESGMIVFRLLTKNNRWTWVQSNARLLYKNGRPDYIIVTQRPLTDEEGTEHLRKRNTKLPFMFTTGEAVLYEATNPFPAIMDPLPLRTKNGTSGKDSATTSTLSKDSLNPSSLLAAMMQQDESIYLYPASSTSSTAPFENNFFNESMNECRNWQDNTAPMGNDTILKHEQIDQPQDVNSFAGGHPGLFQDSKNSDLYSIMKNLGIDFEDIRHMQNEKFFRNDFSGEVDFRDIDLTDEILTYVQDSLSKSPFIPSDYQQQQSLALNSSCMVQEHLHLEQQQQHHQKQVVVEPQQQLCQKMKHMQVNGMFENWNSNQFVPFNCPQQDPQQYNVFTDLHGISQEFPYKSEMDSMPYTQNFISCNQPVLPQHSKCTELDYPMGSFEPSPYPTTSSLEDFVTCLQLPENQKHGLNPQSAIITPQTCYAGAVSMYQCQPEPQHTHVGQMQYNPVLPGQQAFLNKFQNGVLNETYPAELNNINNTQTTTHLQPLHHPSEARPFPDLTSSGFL
DAX1 inh-1 – DAX1 (NR0B1) inhibition, primary screen; HEK293T StAR-luciferase reporter, SF-1/DAX-1 repression relief; inhibition, % at 6.8 µM; 370,000 tested, 1.1% active;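 active = inhibition above the mean over all tested compounds plus 3 SD, cut at about 3.6% in these data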;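 note: higher inhibition means more luminescence from relief of DAX-1 repression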
hgDAF12 agonist – agonists of H. glycines DAF-12 nuclear receptor; HEK293 GAL4-hgDAF12 UAS-luciferase reporter, agonist luminescence; normalized to butyrate control; activation, % at 6.8 µM; 370,000 tested, 1.8% active;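 active = activation above a cutoff set at the mean of all screened compounds plus 3 SD, cut at about 10% in these data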
DAX1 inh-2 – NR0B1 (DAX1) inhibition. P51843. HEK293 Gal4-DAX1 luciferase reporter, luminescence. inhibition, % at 6.75 µM. 340,000 tested, 0.99% active. AID 504766;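 active = inhibition above the mean over all tested compounds plus 3 SD, cut at about 4.2% in these data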;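 note: inhibition shows as a rise in luminescence from relieved DAX1 repression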
Large screens that a line does not name were inactive.

CN(C(=O)c1cccc(NC(=O)Cc2ccc(NC(=O)C3CCCN(C(=O)c4ccccc4)C3)cc2)c1)C1CCC1 (configuration not stated)	none (no result: AHR activator)
CC1CN(CC(O)COC(c2ccc(Cl)cc2)c2ccc(Cl)cc2)CC(C)O1 (configuration not stated)	none
CCC(=O)Nc1nnc(/C=C/c2ccccc2)s1	DAX1 inh-2 5.3
Cc1nc2ccc(Br)cc2c2c1CC(CO)O2 (configuration not stated)	DAX1 inh-2 5.4
O=C(/C=C/c1ccccc1)Nc1cc(C(=O)O)cc(C(=O)O)c1	none
COc1cc2ccccc2cc1C(=O)Nc1ccc(CN2CCOCC2)cc1	none
COC(=O)c1sccc1NC(=O)Nc1ccc(Cl)c(Cl)c1	hgDAF12 agonist 11
CC(NC(=O)Cc1ccccc1F)c1ccc(F)cc1 (configuration not stated)	DAX1 inh-2 4.8
O=C(Nc1cc(C(F)(F)F)ccc1N1CCOCC1)c1cn2ccccc2n1	DAX1 inh-2 6.6
CCOc1ccc(CC(=O)N/N=C/c2cccnc2)cc1OCC	none
CCOC(=O)c1c(C)nn(-c2ccc(NC(=O)CSCC(=O)O)cc2)c1C	none
O=C(Nc1ccc2c(c1)OCCO2)C1CCN(S(=O)(=O)c2cccs2)CC1	none
O=C(O/N=C1/CCCc2occc21)c1ccccc1	none
Cc1cccc(NC(=O)c2cc(-c3cc(C)cc(C)c3O)n[nH]2)c1	AHR activator 66
Cn1cc(C=C2C(=O)OC3(CCCCC3)OC2=O)c2ccccc21	none
COc1cc(C(=O)NC(=S)Nc2nccs2)cc(OC)c1OC	AHR activator 79
COc1ccc(-c2nc(SC(C)C(=O)NC3CC3)n[nH]2)cc1 (configuration not stated)	DAX1 inh-2 4.5 (no result: AHR activator)
COc1ccc(NC(=O)N(C)C[C@@H]2Oc3c(NC(=O)Nc4c(C)noc4C)cccc3C(=O)N([C@@H](C)CO)C[C@@H]2C)cc1	none
Cc1ccc(CNC(=O)CNC(=S)N(Cc2ccccc2)Cc2ccccc2F)cc1	none (no result: AHR activator)
O=C(c1ccco1)N1CCN(C(=O)c2ccco2)C1=S	none (no result: AHR activator)
CCOc1ccccc1NC(=O)c1ccccc1NC(=O)c1ccco1	AHR activator 70.3
O=S1(=O)N[C@H](Cc2ccccc2)COc2cccc(N3CCC[C@H]3CO)c21	none (no result: AHR activator, DAX1 inh-2)
COc1ccccc1-c1sc2ccccc2c1-c1ccc2c(c1)OCCO2	none
CCn1c(SCC(=O)c2c[nH]c3ccccc23)nc2cc(S(=O)(=O)N3CCOCC3)ccc21	hcDAF12 agonist 5.6
COc1cc(NS(=O)(=O)c2ccc(NC(=S)NC(=O)c3ccco3)cc2)nc(OC)n1	DAX1 inh-2 4.7
Cn1cccc1-c1nc2ccc([N+](=O)[O-])cc2[nH]1	hgDAF12 agonist 11
CCN1C(=O)NC2C1N(S(C)(=O)=O)CCN2S(C)(=O)=O (configuration not stated)	none
C/C(=N\NC(=O)c1sccc1-n1cccc1)c1cccs1	AHR activator 78
O=C(O)CCS(=O)(=O)Cc1ccccc1Cl	none
COc1ccc(NC(=O)c2oc3ccccc3c2NC(=O)c2ccco2)c(OC)c1	none
CCS(=O)(=O)c1ccc2oc(SCC(=O)NCCC3=CCCCC3)nc2c1	none
COC(=O)c1ccc2nc(NC(=O)C3CC3)sc2c1	none
CCC(=O)Nc1ccc(NC(=O)c2c(C)nc3ccccn23)cc1	none
COc1cc2c(cc1OC)/C(=C/c1ccc(Cl)cc1)C(=O)OC2	AHR activator 59
Cc1ccccc1CN1CCC(CNC(=O)Nc2ccc(F)cc2F)CC1	none
O=C1CSc2ccc(C(=O)N3CCCC(C(=O)N4CCCC4)C3)cc2N1 (configuration not stated)	none (no result: AHR activator, DAX1 inh-2)
O=C(Nc1ccc2c(c1)OCCO2)c1c(Cl)cccc1Cl	none (no result: AHR activator)
O=C(Nc1ccccc1)N1CCn2c1nc1ccccc12	AHR activator 50.6
CCCCOC(=O)c1ccc(NC(=O)c2cnc3n(c2=O)CCS3)cc1	none
c1ccc2c(Nc3nnc(-c4ccncc4)s3)cccc2c1	AHR activator 63, hgDAF12 agonist 10
C=CCn1c(COc2cccc3ccc(C)nc23)nnc1SCC(=O)OC	ssDAF12 agonist 0.9
CC(C)(C)n1c(O)c2ccc(C(=O)N=NC(=O)c3ccccc3)cc2c1O	none
O=C(NCc1ccccn1)c1ccc(NC(=O)c2ccco2)cc1	ssDAF12 agonist 1.3
CC(C)OC(=O)NCN1C(=O)C2C3C=CC(C3)C2C1=O (configuration not stated)	hgDAF12 agonist 11
COc1cc(OC)cc(C(=O)OCC(=O)Nc2nnc(-c3ccccc3)o2)c1	none (no result: AHR activator)
Cc1nc2nc(SCC(=O)C(C)(C)C)[nH]c2cc1Br	AHR activator 47
COc1ccc(Cl)cc1N/C(N)=N/c1nc(C)cc(=O)[nH]1	none
CCn1c(=O)n(CC)c2cc(S(=O)(=O)N3CCC(c4ccccc4)CC3)ccc21	none
COc1cc(/C=C2\C(=O)NN(c3ccc(C)cc3)C2=O)cc([N+](=O)[O-])c1O	none
Cc1c(C)c2ccc(OCC(=O)Nc3cccnc3)c(C)c2oc1=O	DAX1 inh-1 3.7
O=C(Nc1ccc(F)cc1)c1ccc2ncsc2c1	hgDAF12 agonist 12
CC(=O)N1CCC(=NNc2nc3ccccc3s2)CC1	hcDAF12 agonist 6.5
CC(C)NC(=O)CN(Cc1ccccc1)S(=O)(=O)c1ccccc1	none
CC(=O)Nc1nc(-c2cccs2)cs1	none
O=C(C1CCC(CNc2c(N3CCCCC3)c(=O)c2=O)CC1)N1CCCC1 (configuration not stated)	DAX1 inh-2 5.5
CCOC(=O)c1ccc(NS(=O)(=O)c2ccc3c(c2)oc(=O)n3C)cc1	none
O=C(O)CC(NNC(=O)c1ccccc1)C(=O)Nc1ccc([N+](=O)[O-])cc1 (configuration not stated)	DAX1 inh-2 8.4
COCCN1CCc2c(C)nc3c(-c4ccc(OC)c(OC)c4)cnn3c21	AHR activator 49
COc1cccc(-c2ccc(C#N)c(SCC(=O)NCCc3ccccc3)n2)c1	ssDAF12 agonist 1.0
Cc1cccc(NC(=S)NNC(=O)c2csc3c2CCCC3)c1	hgDAF12 agonist 11
CCCc1nc2c(C)cc(Br)cn2c1Cc1ccsc1	none (no result: AHR activator, DAX1 inh-2)
O=C(NNC1=C(C(=O)C(F)(F)F)CCC1)c1cccc(Cl)c1	hgDAF12 agonist 13, DAX1 inh-2 5.2
Cn1c(=O)c2cc(NC(=O)CCc3ccc(O)cc3)ccc2n1Cc1cccc(C(F)(F)F)c1	none (no result: AHR activator, DAX1 inh-2)
Cc1cccc(-n2c(=O)[nH]c3c(C(N)=O)nc(C(C)C)nc32)c1	AHR activator 53
CCOc1cc2[nH]c(=O)n(CCC(=O)NCCc3ccc(OC)c(OC)c3)c(=O)c2cc1OCC	none
O=C(NC(=S)Nc1cccc(O)c1)c1ccco1	ssDAF12 agonist 1.7
Cc1nc2ccc(OC(=O)c3ccccc3)cc2s1	none
CSc1nc(C)c2c(n1)N(c1cccc(C)c1)CC2	none
Cc1cc2nc(-c3ccc(=O)[nH]c3)n(Cc3ccccc3)c2cc1C	AHR activator 79
CCOc1ccc(C)cc1S(=O)(=O)Nc1ccc(Cl)cn1	none
COc1ccc(N=Nc2nc3ccc(Br)cc3n2C)cc1	none
O=C(Nc1cccnc1)c1ccc(N2CCCC2)c([N+](=O)[O-])c1	DAX1 inh-2 5.2
CN(C)C(=O)c1ccc(N/C=C(\C=O)c2nc3ccccc3o2)cc1	none
